± gives the standard deviation of the averaged measurements.
How the values were obtained:
Assay in all cases: relative enzymatic activity vs untreated control (fraction); higher = less inhibition
Details in all cases: 100 µM; incubation time: 2 h at 37 C
DNA gyrase = system: DNA gyrase
Description: (§1)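 In vitro enzymatic inhibition assays (ProFoldin kits) for 12 purified essential E. coli enzymes or complexes, each treated with 218 active antibacterial compounds at 100 µM for 2 h at 37°C. Read-outs were fluorescence or absorbance (phosphate detection, dye binding), converted to activity via standard curves and expressed relative to untreated DMSO controls.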

DNA helicase = DNA helicase (UniProt P0ACB1)
DNA helicase, sequence (P0ACB1 whole entry): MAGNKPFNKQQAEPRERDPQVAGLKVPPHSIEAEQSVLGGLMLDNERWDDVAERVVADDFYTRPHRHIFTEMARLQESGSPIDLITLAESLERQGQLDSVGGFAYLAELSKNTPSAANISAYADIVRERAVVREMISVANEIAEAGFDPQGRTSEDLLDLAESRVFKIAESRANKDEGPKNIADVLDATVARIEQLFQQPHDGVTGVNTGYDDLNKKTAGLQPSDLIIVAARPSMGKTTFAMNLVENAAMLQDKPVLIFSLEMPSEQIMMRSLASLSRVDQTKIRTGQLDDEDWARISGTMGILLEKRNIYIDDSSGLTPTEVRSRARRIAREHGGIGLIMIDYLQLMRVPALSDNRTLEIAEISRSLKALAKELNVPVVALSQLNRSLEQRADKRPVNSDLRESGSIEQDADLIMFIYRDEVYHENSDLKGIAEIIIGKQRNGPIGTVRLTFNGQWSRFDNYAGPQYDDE
Description: as §1

DNA ligase = DNA ligase (UniProt B1XA82)
DNA ligase, sequence (B1XA82 whole entry): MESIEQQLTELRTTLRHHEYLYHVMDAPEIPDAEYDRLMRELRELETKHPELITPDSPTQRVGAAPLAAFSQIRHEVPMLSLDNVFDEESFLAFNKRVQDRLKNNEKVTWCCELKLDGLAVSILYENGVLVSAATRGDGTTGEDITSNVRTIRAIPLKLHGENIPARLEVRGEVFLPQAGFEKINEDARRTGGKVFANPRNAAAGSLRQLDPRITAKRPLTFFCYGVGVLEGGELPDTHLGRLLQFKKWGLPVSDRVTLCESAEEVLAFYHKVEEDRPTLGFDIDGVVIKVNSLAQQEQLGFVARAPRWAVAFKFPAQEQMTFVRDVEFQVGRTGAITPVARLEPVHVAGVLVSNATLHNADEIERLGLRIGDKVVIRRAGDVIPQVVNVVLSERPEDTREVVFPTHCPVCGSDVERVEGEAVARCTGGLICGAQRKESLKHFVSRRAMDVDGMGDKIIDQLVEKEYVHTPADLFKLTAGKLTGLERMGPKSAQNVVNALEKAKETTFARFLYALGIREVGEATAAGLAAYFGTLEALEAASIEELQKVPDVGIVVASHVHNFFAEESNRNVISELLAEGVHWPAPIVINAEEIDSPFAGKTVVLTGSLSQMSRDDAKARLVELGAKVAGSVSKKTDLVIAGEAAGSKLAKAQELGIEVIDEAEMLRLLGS
Description: as §1

DNA polymerase = DNA polymerase (UniProt P10443)
DNA polymerase, sequence (P10443 whole entry): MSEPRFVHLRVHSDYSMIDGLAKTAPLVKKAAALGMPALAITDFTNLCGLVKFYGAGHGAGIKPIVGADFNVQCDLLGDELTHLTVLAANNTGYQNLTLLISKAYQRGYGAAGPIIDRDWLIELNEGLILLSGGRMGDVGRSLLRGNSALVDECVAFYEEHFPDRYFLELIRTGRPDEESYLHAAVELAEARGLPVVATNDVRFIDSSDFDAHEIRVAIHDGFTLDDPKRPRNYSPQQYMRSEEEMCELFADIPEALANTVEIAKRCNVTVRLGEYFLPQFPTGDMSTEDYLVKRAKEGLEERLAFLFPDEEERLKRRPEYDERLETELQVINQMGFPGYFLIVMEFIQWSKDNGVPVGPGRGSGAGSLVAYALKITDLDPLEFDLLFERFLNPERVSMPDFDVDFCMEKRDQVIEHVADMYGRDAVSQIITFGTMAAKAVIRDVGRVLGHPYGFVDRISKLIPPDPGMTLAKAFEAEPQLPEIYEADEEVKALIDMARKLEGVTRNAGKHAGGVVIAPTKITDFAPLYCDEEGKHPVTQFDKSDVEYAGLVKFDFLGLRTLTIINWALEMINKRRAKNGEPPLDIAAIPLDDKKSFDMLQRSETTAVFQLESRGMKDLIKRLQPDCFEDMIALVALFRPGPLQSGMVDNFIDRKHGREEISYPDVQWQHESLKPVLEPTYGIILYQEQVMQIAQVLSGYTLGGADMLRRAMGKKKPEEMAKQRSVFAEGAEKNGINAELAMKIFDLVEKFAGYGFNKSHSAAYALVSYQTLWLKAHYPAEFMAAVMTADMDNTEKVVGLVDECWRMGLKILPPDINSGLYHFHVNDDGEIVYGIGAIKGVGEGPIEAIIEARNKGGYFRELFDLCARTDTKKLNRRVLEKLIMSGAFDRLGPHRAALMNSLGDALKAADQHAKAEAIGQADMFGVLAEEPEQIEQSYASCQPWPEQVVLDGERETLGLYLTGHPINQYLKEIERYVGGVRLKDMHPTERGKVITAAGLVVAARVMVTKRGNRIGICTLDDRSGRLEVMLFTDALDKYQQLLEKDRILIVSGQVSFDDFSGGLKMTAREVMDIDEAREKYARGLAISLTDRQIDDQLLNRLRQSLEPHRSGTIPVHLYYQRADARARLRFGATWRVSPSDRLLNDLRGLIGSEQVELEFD
Description: as §1

DNA primase = DNA primase (UniProt P0ABS7)
DNA primase, sequence (P0ABS7 whole entry): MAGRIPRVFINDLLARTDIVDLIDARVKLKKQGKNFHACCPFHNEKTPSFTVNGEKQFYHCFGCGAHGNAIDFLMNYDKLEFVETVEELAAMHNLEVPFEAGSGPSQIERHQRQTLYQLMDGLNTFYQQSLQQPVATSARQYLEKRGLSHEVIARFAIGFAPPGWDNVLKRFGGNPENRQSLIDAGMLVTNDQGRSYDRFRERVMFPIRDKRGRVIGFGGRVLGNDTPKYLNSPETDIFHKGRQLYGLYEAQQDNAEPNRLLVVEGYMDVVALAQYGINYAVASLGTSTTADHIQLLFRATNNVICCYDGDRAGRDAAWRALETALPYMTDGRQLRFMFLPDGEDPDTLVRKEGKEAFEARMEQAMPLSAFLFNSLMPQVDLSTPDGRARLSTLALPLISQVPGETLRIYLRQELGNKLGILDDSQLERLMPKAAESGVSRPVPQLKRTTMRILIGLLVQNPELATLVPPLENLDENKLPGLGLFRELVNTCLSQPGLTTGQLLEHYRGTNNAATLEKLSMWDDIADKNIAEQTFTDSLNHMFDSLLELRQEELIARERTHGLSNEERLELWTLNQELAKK
Description: as §1

GlmU = GlmU (UniProt A7ZTU1)
GlmU, sequence (A7ZTU1 whole entry, looked up): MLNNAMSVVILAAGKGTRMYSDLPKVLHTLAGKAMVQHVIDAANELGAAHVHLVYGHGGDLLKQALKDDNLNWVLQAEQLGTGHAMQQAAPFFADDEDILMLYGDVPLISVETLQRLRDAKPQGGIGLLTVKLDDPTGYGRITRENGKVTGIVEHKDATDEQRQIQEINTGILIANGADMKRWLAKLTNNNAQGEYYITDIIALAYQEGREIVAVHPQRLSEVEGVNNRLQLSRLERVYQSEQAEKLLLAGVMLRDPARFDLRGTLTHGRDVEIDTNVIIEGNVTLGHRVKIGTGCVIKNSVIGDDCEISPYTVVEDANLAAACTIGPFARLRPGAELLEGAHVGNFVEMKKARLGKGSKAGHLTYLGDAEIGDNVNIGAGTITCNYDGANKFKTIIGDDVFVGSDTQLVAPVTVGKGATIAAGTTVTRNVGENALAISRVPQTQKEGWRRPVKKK
Description: as §1

Guanlyate kinase = Guanlyate kinase (UniProt Q0TBG1)
Guanlyate kinase, sequence (Q0TBG1 whole entry): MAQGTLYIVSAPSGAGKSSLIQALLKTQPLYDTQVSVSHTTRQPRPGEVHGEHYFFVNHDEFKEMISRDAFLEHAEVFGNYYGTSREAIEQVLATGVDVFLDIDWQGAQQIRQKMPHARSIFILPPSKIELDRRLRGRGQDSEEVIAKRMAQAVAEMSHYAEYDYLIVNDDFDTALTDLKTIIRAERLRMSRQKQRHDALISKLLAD
Description: as §1

MurA = MurA (UniProt Q3YX52)
MurA, sequence (Q3YX52 whole entry): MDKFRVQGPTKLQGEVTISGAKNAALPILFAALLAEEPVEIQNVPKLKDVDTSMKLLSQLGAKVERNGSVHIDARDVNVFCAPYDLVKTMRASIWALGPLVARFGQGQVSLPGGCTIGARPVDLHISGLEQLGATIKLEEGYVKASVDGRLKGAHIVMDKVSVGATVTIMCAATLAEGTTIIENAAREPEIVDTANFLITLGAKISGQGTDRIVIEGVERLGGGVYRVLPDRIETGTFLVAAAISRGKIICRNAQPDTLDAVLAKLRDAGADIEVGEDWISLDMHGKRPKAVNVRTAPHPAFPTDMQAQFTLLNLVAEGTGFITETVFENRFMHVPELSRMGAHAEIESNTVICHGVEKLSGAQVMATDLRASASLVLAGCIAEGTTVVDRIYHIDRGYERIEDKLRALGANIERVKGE
Description: as §1

MurD = target: T1, MurD (UniProt P14900)
T1 sequence (whole entry): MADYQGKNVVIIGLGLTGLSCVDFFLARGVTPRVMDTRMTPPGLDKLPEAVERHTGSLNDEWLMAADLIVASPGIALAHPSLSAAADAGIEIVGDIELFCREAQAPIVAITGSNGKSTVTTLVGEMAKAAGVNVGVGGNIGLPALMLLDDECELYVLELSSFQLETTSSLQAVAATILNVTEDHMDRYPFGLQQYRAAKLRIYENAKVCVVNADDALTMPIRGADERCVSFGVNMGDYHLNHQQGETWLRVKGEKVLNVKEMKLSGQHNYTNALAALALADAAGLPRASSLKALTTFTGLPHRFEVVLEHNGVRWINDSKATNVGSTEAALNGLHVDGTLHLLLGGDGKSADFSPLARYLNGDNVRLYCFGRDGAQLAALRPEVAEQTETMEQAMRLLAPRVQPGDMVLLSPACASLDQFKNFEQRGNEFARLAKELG
Description: as §1

MurF = target: T2, MurF (UniProt P11880)
T2 sequence (whole entry): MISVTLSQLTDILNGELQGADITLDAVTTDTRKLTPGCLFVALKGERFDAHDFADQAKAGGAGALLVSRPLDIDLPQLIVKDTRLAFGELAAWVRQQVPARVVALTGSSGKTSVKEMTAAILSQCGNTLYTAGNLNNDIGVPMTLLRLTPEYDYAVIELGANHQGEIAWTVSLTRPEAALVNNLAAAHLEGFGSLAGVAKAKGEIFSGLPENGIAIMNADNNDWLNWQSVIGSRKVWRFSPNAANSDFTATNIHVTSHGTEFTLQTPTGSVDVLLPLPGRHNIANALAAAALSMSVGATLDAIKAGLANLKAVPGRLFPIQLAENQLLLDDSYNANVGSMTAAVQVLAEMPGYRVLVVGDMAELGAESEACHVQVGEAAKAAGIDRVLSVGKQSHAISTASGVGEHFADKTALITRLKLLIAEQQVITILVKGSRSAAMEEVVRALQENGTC
Description: as §1

RNA polymerase = system: RNA polymerase
Description: as §1

SMILES | relative enzymatic activity (DNA gyrase) | relative enzymatic activity (DNA helicase) | relative enzymatic activity (DNA ligase) | relative enzymatic activity (DNA polymerase) | relative enzymatic activity (DNA primase) | relative enzymatic activity (GlmU) | relative enzymatic activity (Guanlyate kinase) | relative enzymatic activity (MurA) | relative enzymatic activity (MurD) | relative enzymatic activity (MurF) | relative enzymatic activity (RNA polymerase)
Cc1cc(C(C)(C)CC(C)(C)C)ccc1OCCOCC[N+](C)(C)Cc1ccccc1.[Cl-] | 0.0681 ± 0.096 | 0.0148 ± 0.0016 | 1.09 ± 0.19 | 0.247 ± 0.011 | 0.55 ± 0.034 | 0.409 ± 0.4 | 0.428 ± 0.034 | 0.0365 ± 0.0028 | 0.0983 ± 0.021 | 0.477 ± 0.33 | 0.664 ± 0.036
CCCCCCCCCCCCC[N+](C)(C)Cc1ccccc1.O.[Cl-] | 0.0515 ± 0.073 | 0.0193 ± 0.00021 | 0.811 ± 0.32 | 0.208 ± 0.0053 | 0.482 ± 0.019 | 0.157 ± 0.036 | 0.171 ± 0.062 | 0.051 ± 0.015 | 0.115 ± 0.035 | 0.102 ± 0.021 | 0.32 ± 0.068
O=C([O-])C1=C(CSc2nnnn2CS(=O)(=O)[O-])CSC2C(NC(=O)C(O)c3ccccc3)C(=O)N12.[Na+].[Na+] (configuration not stated) | 0.964 ± 0.12 | 0.74 ± 0.14 | 1.26 ± 0.45 | 1.24 ± 0.4 | 0.753 ± 0.0084 | 1.1 ± 0.034 | 0.879 ± 0.012 | 0.1 ± 0.034 | 0.217 ± 0.2 | 1.03 ± 0.24 | 0.815 ± 0.068
CO[C@@H]1[C@@H](OC(=O)c2ccc(C)[nH]2)[C@@H](O)[C@@H](Oc2ccc3c(c2C)OC(=O)[C@H](NC(=O)c2[nH]cc(CC(=O)Nc4cc5ccc(O[C@@H]6OC(C)(C)[C@H](OC)[C@@H](OC(=O)c7ccc(C)[nH]7)[C@H]6O)c(C)c5oc4=O)c2C)C3)CC1(C)C | 0.165 ± 0.23 | 0.0977 ± 0.012 | 0.835 ± 0.013 | 0.759 ± 0.06 | 0.876 ± 0.11 | 0.892 ± 0.021 | 0.72 ± 0.087 | 1.09 ± 0.059 | 0.869 ± 0.57 | 1.26 ± 0.26 | 0.715 ± 0.093
CC[C@H]1OC(=O)[C@H](C)[C@@H](O[C@H]2C[C@@](C)(OC)[C@@H](O)[C@H](C)O2)[C@H](C)[C@@H](O[C@@H]2O[C@H](C)C[C@H](N(C)C)[C@H]2O)[C@](C)(OC)C[C@@H](C)C(=O)[C@H](C)[C@@H](O)[C@]1(C)O | 0.647 ± 0.56 | 0.732 ± 0.33 | 0.901 ± 0.15 | 1.15 ± 0.22 | 0.831 ± 0.025 | 1.03 ± 0.0049 | 0.97 ± 0.048 | 0.856 ± 0.12 | 0.58 ± 0.37 | 0.942 ± 0.24 | 0.862 ± 0.13
CC(C)[C@@H](CC[C@@H](C)[C@H]1CC[C@H]2[C@@H]3[C@H](O)C[C@H]4C[C@@H](NCCCNCCCCNCCCN)CC[C@]4(C)[C@H]3CC[C@]12C)OS(=O)(=O)O | 1.18 ± 0.2 | 0.0588 ± 0.066 | 0.674 ± 0.096 | 0.126 ± 0.02 | 0.419 ± 0.016 | 0.813 ± 0.091 | 0.334 ± 0.028 | 0.187 ± 0.029 | 0.59 ± 0.41 | 1.03 ± 0.027 | 0.146 ± 0.0049
Cc1cn([C@H]2C[C@H](N=[N+]=[N-])[C@@H](CO)O2)c(=O)[nH]c1=O | 0.52 ± 0.49 | 0.626 ± 0.26 | 0.932 ± 0.15 | 1.04 ± 0.19 | 0.733 ± 0.041 | 0.944 ± 0.04 | 0.885 ± 0.024 | 0.712 ± 0.092 | 0.491 ± 0.63 | 0.944 ± 0.18 | 0.778 ± 0.13
CCCCCCCCCCCCC[N+](C)(C)Cc1ccccc1 | 0.675 ± 0.95 | 0.0123 ± 0.0012 | 0.955 ± 0.043 | 1.04 ± 0.27 | 0.787 ± 0.099 | 0.0868 ± 0.0048 | 0.396 ± 0.0083 | 0.0305 ± 0.016 | 0.0614 ± 0.011 | 0.177 ± 0.064 | 0.919 ± 0.13
CC[C@H]1OC(=O)[C@H](C)[C@@H](O[C@H]2C[C@@](C)(OC)[C@@H](O)[C@H](C)O2)[C@H](C)[C@@H](O[C@@H]2O[C@H](C)C[C@H](N(C)C)[C@H]2O)[C@](C)(O)C[C@@H](C)C(=O)[C@H](C)[C@@H](O)[C@]1(C)O | 0.598 ± 0.22 | 0.608 ± 0.21 | 0.92 ± 0.048 | 0.503 ± 0.71 | 0.838 ± 0.027 | 0.9665 ± 0.0044 | 0.961 ± 0.098 | 0.848 ± 0.071 | 0.584 ± 0.39 | 0.939 ± 0.22 | 0.863 ± 0.024
Cc1oc(=O)oc1CN1CCN(c2cc3c(cc2F)c(=O)c(C(=O)O)c2n3C(C)S2)CC1 (configuration not stated) | 0.0525 ± 0.074 | 0.431 ± 0.01 | 1.19 ± 0.31 | 1.23 ± 0.25 | 0.852 ± 0.0094 | 0.942 ± 0.024 | 1.12 ± 0.12 | 0.452 ± 0.31 | 0.586 ± 0.4 | 0.963 ± 0.18 | 0.842 ± 0.022
O=C(Cn1cnnn1)NC1C(=O)N2C(C(=O)O)=C(CSc3nncs3)CSC12 (configuration not stated) | 0.793 ± 0.43 | 0.757 ± 0.21 | 0.955 ± 0.18 | 0.505 ± 0.68 | 0.828 ± 0.017 | 1.045 ± 0.0046 | 0.932 ± 0.17 | 0.307 ± 0.16 | 0.598 ± 0.37 | 1.01 ± 0.22 | 0.799 ± 0.011
COC1(NC(=O)Cc2cccs2)C(=O)N2C(C(=O)[O-])=C(COC(N)=O)CSC21.[Na+] (configuration not stated) | 1.11 ± 0.041 | 0.48 ± 0.015 | 0.855 ± 0.14 | 1.41 ± 0.51 | 0.663 ± 0.13 | 0.984 ± 0.011 | 1.08 ± 0.062 | 0.0814 ± 0.021 | 0.574 ± 0.37 | 1.01 ± 0.21 | 0.829 ± 0.017
CC1CN(c2c(F)c(N)c3c(=O)c(C(=O)O)cn(C4CC4)c3c2F)CC(C)N1 (configuration not stated) | 0.00841 ± 0.012 | 0.442 ± 0.043 | 1.49 ± 0.054 | 1.23 ± 0.24 | 0.715 ± 0.21 | 0.913 ± 0.04 | 0.883 ± 0.029 | 0.603 ± 0.083 | 0.597 ± 0.4 | 0.543 ± 0.76 | 0.92 ± 0.0099
COC1C=COC2(C)Oc3c(C)c(O)c4c(O)c(c5c(nc6cc(C)ccn65)c4c3C2=O)NC(=O)C(C)=CC=CC(C)C(O)C(C)C(O)C(C)C(OC(C)=O)C1C (configuration not stated) | 0.733 ± 0.23 | 0.703 ± 0.32 | 1.12 ± 0.24 | 1.11 ± 0.24 | 0.8 ± 0.047 | 0.746 ± 0.032 | 0.583 ± 0.0086 | 0.423 ± 0.046 | 0.417 ± 0.28 | 0.788 ± 0.15 | 0.106 ± 0.0026
CN(C)CCOC(c1ccccc1)c1ccccc1.Cn1c(=O)c2[nH]c(Cl)nc2n(C)c1=O | 0.811 ± 0.45 | 0.604 ± 0.17 | 1.01 ± 0.12 | 1.32 ± 0.34 | 0.75 ± 0.22 | 0.939 ± 0.018 | 1.05 ± 0.066 | 0.697 ± 0.022 | 0.596 ± 0.39 | 0.534 ± 0.75 | 0.923 ± 0.069
COC(=O)N/N=C/c1c[n+]([O-])c2ccccc2[n+]1[O-] | 0.905 ± 0.076 | 0.651 ± 0.26 | 0.933 ± 0.14 | 1.16 ± 0.23 | 0.803 ± 0.018 | 1.012 ± 0.0043 | 0.591 ± 0.026 | 0.719 ± 0.12 | 0.604 ± 0.4 | 0.913 ± 0.27 | 0.789 ± 0.081
CC1CN(c2c(F)c(F)c3c(=O)c(C(=O)O)cn(C4CC4)c3c2F)CC(C)N1 (configuration not stated) | 0.063 ± 0.089 | 0.599 ± 0.21 | 1.09 ± 0.085 | 0.509 ± 0.72 | 0.8561 ± 0.0075 | 0.97 ± 0.066 | 0.949 ± 0.073 | 0.676 ± 0.015 | 0.597 ± 0.41 | 1.09 ± 0.014 | 0.847 ± 0.13

Reference: the supplement of paper PMC9446081
